Data as given in ChEMBL document CHEMBL4513216, “Probing the Open Global Health Chemical Diversity Library for Multistage-Active Starting Points for Next-Generation Antimalarials” (ACS Infect Dis, 2020).
In all, about 65,000 compounds went through this assay and about 2,100 (3.2%) showed an effect of 50% or more. The median lay at about -52%. Many of the other results were omitted from the sample, so strong results are more common in it than they were.

The compounds below were run on Plasmodium falciparum (assay: Screen against P. falciparum Asexual Blood Stage (ABS), at 5uM). Conditions: tested at 5 uM.
Format: functional, Dd2

Point of comparison: `OC1(CN2CCCCC2)CCN(c2cc(C(F)(F)F)ccn2)C1` (stereo unspecified), INHIBITION 39.2%. Against it:
- OC1(CNCc2csc(-c3ncccn3)n2)CCCNC1 (stereo unspecified) — lower, -26.6%
- Cc1cccnc1C(Cc1ccsc1)NCc1cnc(N(C)C)nc1 (stereo unspecified) — higher, 66.6%
- Cc1cccnc1C(Cc1ccsc1)NC(=O)Cn1cccnc1=O (stereo unspecified) — lower, 4.78%
- CC(C)Oc1cccc(CNC(Cc2ccsc2)c2nccs2)c1 (stereo unspecified) — lower, -29.2%
- CN1CCCC(Cc2cncc(C(=O)N3CCOCC3)c2)C1 (stereo unspecified) — lower, -133%
- O=S1(=O)NC(c2ccnc(N3CCOCC3)n2)=Nc2ccccc21 — lower, -15.8%
- CN(Cc1ccccc1)C(=O)CSc1ccc2c(c1)OCCO2 — lower, -122%
- COc1ccc(CN2CCCC3(CCN(c4ccsc4)C3=O)C2)cc1 (stereo unspecified) — higher, 62.3%
- O=C1N(c2ccsc2)CCC12CCCN(CC1CC1)C2 (stereo unspecified) — higher, 51.6%
- CN(C)C(=O)CN1CCCC2(CCN(c3ccsc3)C2=O)C1 (stereo unspecified) — lower, -78.3%
- COc1ccc(CN2CCC3(CCN(c4cccnc4)C3=O)C2)cc1 (stereo unspecified) — lower, -23.2%
- O=C(CO)N1CCCC2(CCN(c3ccsc3)C2=O)C1 (stereo unspecified) — lower, -104%
- COCCN1CCCC2(CCN(c3ccsc3)C2=O)C1 (stereo unspecified) — lower, 16%
- CC1COC2(CCN(C(=O)Cc3ccncc3)CC2)C1 (stereo unspecified) — lower, -78.3%
- Cc1cc(C2CCCN(CCc3ccc4c(c3)CCO4)C2)n[nH]1 (stereo unspecified) — lower, -25.4%
- COc1ccccc1OCCN1CCCCC1Cn1cncn1 (stereo unspecified) — lower, -9.63%
- CCc1nnc(Nc2cccc(C3CCN(S(=O)(=O)N(C)C)CC3)n2)s1 — lower, 7.99%
- O=C(NCc1nncn1-c1ccccc1)C1CCCCC1 — lower, -107%
- OC1(CN2CCCCC2)CCN(c2cccc(C(F)(F)F)n2)C1 (stereo unspecified) — higher, 60.4%
- N[C@@H]1c2ccccc2C2(CCN(c3ccc(C(F)(F)F)cn3)CC2)[C@H]1O — lower, -38.4%
- O=C1CCC2(CCN(c3cccc(C(F)(F)F)n3)CC2)CN1CCO — lower, -33.7%
- OC1(CN2CCCCC2)CCN(c2ccc(C(F)(F)F)cn2)C1 (stereo unspecified) — higher, 53.5%
- OC1(CN2CCCCC2)CCN(c2nccc(C(F)(F)F)n2)C1 (stereo unspecified) — lower, -41.9%
- Cc1ccc(C(=O)N2CCC(c3n[nH]c(C4CC4)n3)CC2)cc1F — lower, -91.9%
- Cn1ccnc1CN1CCC2(CC1)CC(Oc1cccnc1)C2 — lower, -85.4%
- Cc1ccc(NC(=O)CC2NC(N3CCc4ccccc43)=NC2=O)cc1 (stereo unspecified) — lower, -135%
- O=C1CC(c2ccncc2)C2(CCN(CCc3ccccc3)CC2)N1 (stereo unspecified) — lower, -55.3%
- O=C1CCC2(CCCN(C(=O)c3cnccn3)CC2)N1 (stereo unspecified) — higher, 51.9%
- O=C1CCCC2(CCN(C(=O)c3cnccn3)CC2)N1 — lower, -96.5%
- O=C1CCC2(CCCN(C(=O)c3cccnc3)CC2)N1 (stereo unspecified) — lower, -40.9%
